# Results taken from PubChem BioAssay (NCATS).
# Inconclusive results are not listed. Entries that show only a call come without a potency. Unmarked numbers belong to inactive results. Calls of active or inactive are those of the source. Calls come from the whole dose curve; as a rule, active = well fitted inhibition curve with a large enough effect; inconclusive = small, poorly fitted or top-dose-only effect; inactive = flat fitted curve, though single readings scatter.
# Biological target: Glutathione peroxidase 1 (Homo sapiens) (UniProt P07203)
# Assay: Primary qHTS Assay for Inhibitors of Recombinant Selenoprotein Glutathione Peroxidase 1 (GPX1) (AID 1845191); note: nearly all actives have a fitted effect of over 65% in size
# Settings: recombinant GPX1, GR-coupled NADPH fluorescence, 15 min; series mostly up to 48.8 µM; activity, negative = inhibition: at the top concentration
# Description: Assay Provider: Elias S.J. Arner MD PhD.
# Department of Medical Biochemistry and Biophysics
# Karolinska Institutet, Solna, Stockholm, Sweden
# Selenoprotein glutathione peroxidases (GPX), like the ubiquitously expressed GPX1 and the ferroptosis modulator GPX4, enact their antioxidant activities by reducing hydroperoxides using glutathione. […] GPX1 and GPX4 inhibitors have thus shown promise as anti-cancer agents. Existing inhibitors are often promiscuous, or modulate GPX activity only indirectly, so novel direct inhibitors identified through screening against GPX1 and GPX4 could be valuable. Here, we developed optimized glutathione reductase (GR)-coupled GPX assays for the biochemical high-throughput screen (HTS) of almost 12,000 compounds with known mechanisms of action. Initial hits were triaged using a GR counter-screen, assessed for isoform specificity using a separate GPX2 assay, and were assessed for general selenocysteine-targeting activity using a thioredoxin reductase (TXNRD1) assay. With this suite of assays, we identified novel GPX1/GPX2- and GPX4-specific inhibitors and can here present a validated pipeline for future discovery research for selenoprotein-targeting agents.
# SEQUENCE No. (e.g., 1, 2, 3, etc.); […] (e.g., Cells, Incubation, Reagent, etc.); VALUE; DESCRIPTION.
# 1; Reagent 1; 3 uL; GPx1 enzyme or no enzyme control in 1536-well, black, solid Greiner assay plate.
# 2; Compound; 25 nL; Kalypsis pin tool (Wako USA) equipped with a 1536-well pin head.
# 3; Incubation; 30 min; room temperature.
# 4; Reagent 2; 1 uL; 10 nM GPX1, 1 mM GSH, 0.5 mM CHP, 0.5 mM NADPH, 100 nM GR, 0.01% BSA substrate
# 5; Detection; Fluorescence; ViewLux microplate reader, excitation 340 nm and emission 450 nm.
# 6; Incubation; 15 min; room temperature.
# 7; Detection; Fluorescence; ViewLux microplate reader, excitation 340 nm and emission 450 nm.
# NOTES (numbers refer to Sequence numbers above)
# 1. 3 uL of 16.66 nM GPX1 and 0.016% BSA in assay buffer (50 mM Tris-HCl, 2 mM EDTA (pH 7.5), 150 mM NaCl) was added to columns 3-48 of 1536-well assay plates using a BioRAPTR Flying Reagent Dispenser (Let's Go Robotics (LGR), Carlsbad, CA). A no-enzyme control (0.01% BSA in TES assay buffer) was added to columns 1-2.
# 2. 25 nL of test compounds and DMSO controls were added to each well with a pin tool (Kalypsys).
# 3. The assay plates were incubated for 30 minutes at room temperature.
# 4. 1 uL of master mix (500 nM glutathione reductase (GR), 5 mM reduced glutathione (GSH), 2.5 mM NADPH in assay buffer) was added. 1 uL of cumene hydroperoxide (CHP) ([2.5 mM] in 50% EtOH) was then added within 5 minutes to initiate the reaction. Final concentrations were: 10 nM GPX1, 1 mM GSH, 0.5 mM CHP, 0.5 mM NADPH, 100 nM GR, 0.01% BSA.
# 5. Initial fluorescence readout (t=0) at 340/450 nm was measured using a ViewLux multimodal detector (PerkinElmer, Waltham, MA).
# 7. Endpoint fluorescence readout (t=15) at 340/450 nm was measured 15 min after room temperature incubation.
# Potency is the fitted concentration of half-maximal effect.
# Sequence of Glutathione peroxidase 1 (Homo sapiens) (P07203 whole entry, looked up): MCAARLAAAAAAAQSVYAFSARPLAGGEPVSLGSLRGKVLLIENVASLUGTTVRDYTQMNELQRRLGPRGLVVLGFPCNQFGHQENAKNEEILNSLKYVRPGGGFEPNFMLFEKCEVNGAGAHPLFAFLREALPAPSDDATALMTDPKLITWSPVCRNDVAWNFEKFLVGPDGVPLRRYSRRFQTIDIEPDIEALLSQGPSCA
SMILES,Potency,"activity, negative = inhibition [%]",outcome
CN(C)CC/C=C1/c2ccccc2COc2ccc(CC(=O)O)cc21,inactive,,
C[C@]12CCC(=O)C=C1CC[C@H]1[C@@H]3CC[C@](O)(C(=O)CO)[C@@]3(C)C[C@H](O)[C@@]12F,,-13.4,
CC(C)=CCC1C(=O)N(c2ccccc2)N(c2ccccc2)C1=O,,,inactive
C[C@H]1C[C@H]2[C@@H]3CCC4=CC(=O)C=C[C@]4(C)[C@@]3(Cl)[C@@H](O)C[C@]2(C)[C@@]1(O)C(=O)CO,,,inactive
O=c1[nH]c(=O)n([C@H]2C[C@H](O)[C@@H](CO)O2)cc1C(F)(F)F,inactive,,
Cc1nc2n(c(=O)c1CCN1CCC(c3noc4cc(F)ccc34)CC1)CCC[C@H]2O,inactive,,
CCCn1c(=O)[nH]c(=O)c2[nH]cnc21,,,inactive
C/C=C(/C(=C/C)c1ccc(O)cc1)c1ccc(O)cc1,,-24.7,
CCCCOc1ccc(C(=O)CCN2CCCCC2)cc1,,,inactive
C=C1C[C@H]2[C@@H]3C=C(C)C4=CC(=O)CC[C@]4(C)[C@H]3CC[C@]2(C)[C@@]1(OC(C)=O)C(C)=O,,-9.77,
Cc1ccnc(NS(=O)(=O)c2ccc(N)cc2)n1,,,inactive
CNCCC=C1c2ccccc2CCc2ccccc21,inactive,,
O=C1OCCN1/N=C/c1ccc([N+](=O)[O-])o1,,-15.5,
CNCCC(Oc1ccccc1C)c1ccccc1 (stereo not given),,-15.3,
C[C@@H]1C[C@H]2[C@@H]3CCC4=CC(=O)C=C[C@]4(C)[C@@]3(F)[C@@H](O)C[C@]2(C)[C@H]1C(=O)CO,,-5.09,
Cc1c(N(C)CS(=O)(=O)O)c(=O)n(-c2ccccc2)n1C,3.21 µM (active),,
CCCCOc1ccc(OCCCN2CCOCC2)cc1,,,inactive
CC(C)COC(=O)OCN1C(=O)CN(CCN2CC(=O)N(COC(=O)OCC(C)C)C(=O)C2)CC1=O,,-3.2,
O=C(OCC(O)CO)c1ccccc1Nc1ccnc2cc(Cl)ccc12 (stereo not given),,,inactive
COC1=CC(=O)C[C@@H](C)[C@]12Oc1c(Cl)c(OC)cc(OC)c1C2=O,,-20,

SMILES,Potency,"activity, negative = inhibition [%]",outcome
O=c1ccc2ccccc2o1,,1.45,
CCCCc1nc(Cl)c(CO)n1Cc1ccc(-c2ccccc2-c2nn[nH]n2)cc1,inactive,,
Oc1cc(O)c2c(c1)O[C@H](c1ccc(O)c(O)c1)[C@H](O)C2,,,inactive
Cc1ccc(C(=O)C(C)CN2CCCCC2)cc1 (stereo not given),inactive,,
CC(=O)CC(c1ccc([N+](=O)[O-])cc1)c1c(O)c2ccccc2oc1=O (stereo not given),,-4.85,
CCN(CCCCOC(=O)c1ccc(OC)c(OC)c1)C(C)Cc1ccc(OC)cc1 (stereo not given),,-5.65,
CC(=O)OCC(=O)[C@@]1(OC(C)=O)[C@@H](C)C[C@H]2[C@@H]3C[C@H](F)C4=CC(=O)C=C[C@]4(C)[C@@]3(F)[C@@H](O)C[C@@]21C,,,inactive
CCOC(=O)n1ccn(C)c1=S,,-15.3,
O=C(O)CCCCC(=O)O,,-25.9,
OC[C@H]1O[C@H](O[C@]2(CCl)O[C@H](CCl)[C@@H](O)[C@@H]2O)[C@H](O)[C@@H](O)[C@H]1Cl,inactive,,
CN1[C@@H]2CC[C@H]1CC(OC(=O)c1c[nH]c3ccccc13)C2 (stereo not given in full),inactive,,
C[C@@H](CN(C)C)CN1c2ccccc2Sc2ccccc21,,-12.1,
O=C1c2ccccc2C(=O)C1c1ccccc1,,4.98,
O=c1c(-c2ccccc2)c1-c1ccccc1,,-14.8,
C[C@H](CCC(=O)O)[C@H]1CC[C@H]2[C@@H]3C(=O)C[C@@H]4CC(=O)CC[C@]4(C)[C@H]3CC(=O)[C@]12C,,0.305,
CC(C)C[C@H]1C(=O)N2CCC[C@H]2[C@]2(O)O[C@](NC(=O)[C@@H]3C=C4c5cccc6[nH]c(Br)c(c56)C[C@H]4N(C)C3)(C(C)C)C(=O)N12,inactive,,
CN1CCCC(CC2c3ccccc3Sc3ccccc32)C1 (stereo not given),,,inactive
O=C(OCCOCCO)c1ccccc1Nc1cccc(C(F)(F)F)c1,,-14.7,
CCCCCCCCCCCCCCCCCC(=O)OCC(O)CO (stereo not given),,,inactive
CCCCCCc1ccc(O)cc1O,,,inactive
